Ten molecules from PubChem BioAssay can be followed below.

The test system of this test is Inhibin beta A chain (activin A). The test can be described thus: small molecules binding activin A – biochemical, small-molecule microarray, 635 nm fluorescence scan, primary screen (AID 1107).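 Further: mouse activin A protein probed at 4.33 µg/mL on printed slides; score merges bound-protein fluorescence near 667 nm with spot signal-to-noise.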 As to conditions: INHBA, higher = more signal.
In turn, `C=CCC(OC(C)=O)[C@@H]1[C@@H](N(Cc2ccc(-c3cccc(C(F)(F)F)c3)o2)C(=O)c2ccc(-c3ccccc3)cc2)c2cc(OCCCO)ccc2N1C(=O)Cc1ccc2ccccc2c1` (stereo not given in full) showed a composite z-score of 0.841.
As for `CCOC(=O)C1=C[C@@H](c2ccccc2)N(S(=O)(=O)c2ccc(C)cc2)[C@H]1c1ccc(OC)cc1`, the composite z-score came to 1.25.
Take `CS(=O)(=O)CCOC(=O)C1=CC(CCCO)=CC(c2ccc(CN3CCCC3)cc2)N(Cc2sc3ccccc3c2Cl)C=C1C(=O)OCCS(C)(=O)=O` (stereo not given): the composite z-score turned out to be 1.34.
The value for `CCOC(=O)C[C@H]1[C@H](OC(=O)Cc2ccc3c(c2)OCO3)[C@@H](NC(=O)c2ccc3ccccc3n2)c2cc(OCCCO)ccc2N1C(=O)c1ccc2ccccc2n1` was 0.265; that for `C=CCC(OC(C)=O)[C@@H]1[C@@H](N(Cc2ccc(-c3ccccc3)cc2)C(=O)c2ccc(-c3ccccc3)cc2)c2cc(OCCCO)ccc2N1C(=O)c1ccc2ccccc2c1` (stereo not given in full) was 0.82; that for `Cc1ccc(NN2C(C(O)c3c(F)cccc3Cl)C=CC3C(=O)N(C4CCCCC4)C(=O)C32)cc1` (stereo not given) was 1.32.
Regarding `CN(C)C(=O)[C@]1(Cc2ccccc2CN=[N+]=[N-])N=C(c2ccc(OCCCO)cc2)O[C@@H]1c1ccccc1`, the composite z-score turned out to be 1.29.
In the case of `Cc1ccc(S[C@]2(C(=O)O)CC(=O)N(C3CCCCC3)[C@@H]2c2ccc(CO)cc2I)cc1` it was 1.06; in that of `CCOC(=O)C[C@H]1[C@H](OC(=O)c2cc3ccccc3oc2=O)[C@@H](NC(=O)CC(C)C)c2cc(OCCCO)ccc2N1C(=O)c1ccc2ccccc2n1`, 0.413.
Turning to `CCOC(=O)C[C@H]1[C@H](OC(=O)c2ccc(-c3ccccc3)cc2)[C@@H](NC(=O)CC(C)C)c2cc(OCCCO)ccc2N1C(=O)c1ccc2ccccc2n1`, the composite z-score came out at 0.0746.
